# Reference: PubChem BioAssay (NCATS)
# Where “and” joins values, the source holds several entries; their conditions need not be identical. Identical values can stand only once. A number with no mark means an inactive call. Records with an inconclusive call do not appear. Entries that show only a call come without a potency. Calls of active or inactive are those of the source. Unless noted, the call rests on the fitted dose curve; in most records, active means well fitted curve in the direction sought with a large enough effect; inconclusive means small, poorly fitted or top-dose-only effect, or another doubt; inactive means no such curve, though single readings can be large; an effect the other way counts as inactive or inconclusive.
# Columns and labels:
# [1] = qHTS Screen of the MIPE 4.0 Collection Against Ewings Sarcoma (TC32) (AID 1259256); further: nearly all actives have a fitted effect of over 45% in size; further: potency means the concentration at half of the fitted maximal effect
# Method in brief: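 Compound titrations go onto adherent log-phase cells 4 h after seeding, incubate 48 h at 37C, then CellTiter-Glo luminescence reports viability relative to DMSO and cell-free controls.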
# [2] = qHTS assay to identify small molecule inhibitors of chordoma cells - UCH-2 (AID 1259356); further: series mostly up to about 46 µM
# [3] = P-glycoprotein substrates identified in KB-3-1 adenocarcinoma cell line, qHTS therapeutic library screen (AID 1346986); further: nearly all actives have a fitted effect of over 60% in size
# Method in brief: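 Using luminescence to quantify ATP, parental and P-gp-overexpressing KB cells were compared after 72 h compound titration. KB-8-5-11 was also run with the P-gp inhibitor tariquidar.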
# [4] = P-glycoprotein substrates identified in KB-8-5-11 adenocarcinoma cell line, qHTS therapeutic library screen (AID 1346987); further: nearly all actives have a fitted effect of over 65% in size; further: potency means the concentration at half of the fitted maximal effect
# Method in brief: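 In this qHTS, P-gp-rich KB-8-5-11 cells received library compounds across a concentration range. Viability was quantified by luminescence after 72 h at 37 degree C.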
# [5] = Natriuretic polypeptide receptor (hNpr1) antagonism - Pilot counterscreen GloSensor control cell line (AID 1347045; calls by dose curve; further: series mostly up to about 38 µM)
# Method in brief: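 HEK293 cGMP-sensor cells; 2% GloSensor reagent 2 h RT; LOPAC compounds in 1:5 titrations 30-50 min; 50 uM SNP 20 min; luminescence pre-read and post-read.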
# [6] = target: Atrial natriuretic peptide receptor 2 (Homo sapiens) (UniProt P20594); experiment: Natriuretic polypeptide receptor (hNpr2) antagonism - Pilot subtype selectivity assay (AID 1347050; calls by dose curve)
# Chain of Atrial natriuretic peptide receptor 2 (Homo sapiens) (P20594 whole entry, looked up): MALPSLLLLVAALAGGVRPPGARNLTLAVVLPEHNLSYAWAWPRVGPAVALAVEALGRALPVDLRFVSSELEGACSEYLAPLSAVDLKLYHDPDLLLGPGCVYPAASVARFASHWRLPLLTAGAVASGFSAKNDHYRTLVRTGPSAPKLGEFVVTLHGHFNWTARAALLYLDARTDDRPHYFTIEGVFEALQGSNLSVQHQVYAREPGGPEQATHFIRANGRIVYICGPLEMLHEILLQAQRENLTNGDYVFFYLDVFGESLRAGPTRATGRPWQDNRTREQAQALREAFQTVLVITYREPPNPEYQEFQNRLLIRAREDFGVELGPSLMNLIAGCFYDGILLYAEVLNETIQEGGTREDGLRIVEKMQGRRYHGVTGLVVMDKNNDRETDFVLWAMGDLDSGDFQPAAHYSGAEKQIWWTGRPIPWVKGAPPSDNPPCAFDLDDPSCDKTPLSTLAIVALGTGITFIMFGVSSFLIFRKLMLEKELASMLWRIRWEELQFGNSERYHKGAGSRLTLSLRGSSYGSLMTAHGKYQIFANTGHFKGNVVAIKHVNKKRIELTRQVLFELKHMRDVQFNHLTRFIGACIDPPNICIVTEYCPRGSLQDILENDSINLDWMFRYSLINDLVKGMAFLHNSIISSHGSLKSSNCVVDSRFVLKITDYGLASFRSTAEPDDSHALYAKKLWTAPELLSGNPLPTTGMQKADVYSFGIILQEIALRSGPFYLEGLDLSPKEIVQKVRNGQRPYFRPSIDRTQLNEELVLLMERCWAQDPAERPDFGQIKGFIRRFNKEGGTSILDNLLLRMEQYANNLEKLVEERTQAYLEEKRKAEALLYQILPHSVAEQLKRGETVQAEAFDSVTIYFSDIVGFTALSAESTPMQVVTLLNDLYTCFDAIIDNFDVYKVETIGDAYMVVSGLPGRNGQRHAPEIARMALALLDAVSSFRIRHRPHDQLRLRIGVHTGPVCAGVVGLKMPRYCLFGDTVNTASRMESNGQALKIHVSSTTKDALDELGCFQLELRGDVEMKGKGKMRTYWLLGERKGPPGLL
# Method in brief: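 Read-out: GloSensor luminescence (CCD imager), baseline vs post-stimulation. HEK293 cells expressing hNpr2; compounds pre-incubated 30-50 min at ambient temperature; hNppC 1 nM final, 20 min.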
# [7] = NS1 protein of Zika virus - qHTS assay to identify small molecule inhibitors in human HEK 293 cells (AID 1347053); further: series mostly up to about 46 µM; nearly all actives have a fitted effect of over 55% in size
# Method in brief: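 Readout was TR-FRET using paired anti-NS1 antibodies after 24 h infection of HEK 293 cells with ZIKV MR766 (MOI = 0.5). Compound preceded virus by 1 h; reduced signal reflects lower NS1 expression.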
# [8] = target: T1, Tyrosine-protein phosphatase non-receptor type substrate 1 (Homo sapiens) + Leukocyte surface antigen CD47 (Homo sapiens) (UniProt P78324+Q08722); experiment: CD47-SIRPalpha protein protein interaction - HTRF assay qHTS validation (AID 1347058; active means well fitted curve in the direction sought with a large enough effect in the signal ratio, not every such curve was filed as active; the % refers to the signal ratio; further: series mostly up to about 38 µM)
# T1 sequence (P78324 whole entry, looked up, the tested form may be a part): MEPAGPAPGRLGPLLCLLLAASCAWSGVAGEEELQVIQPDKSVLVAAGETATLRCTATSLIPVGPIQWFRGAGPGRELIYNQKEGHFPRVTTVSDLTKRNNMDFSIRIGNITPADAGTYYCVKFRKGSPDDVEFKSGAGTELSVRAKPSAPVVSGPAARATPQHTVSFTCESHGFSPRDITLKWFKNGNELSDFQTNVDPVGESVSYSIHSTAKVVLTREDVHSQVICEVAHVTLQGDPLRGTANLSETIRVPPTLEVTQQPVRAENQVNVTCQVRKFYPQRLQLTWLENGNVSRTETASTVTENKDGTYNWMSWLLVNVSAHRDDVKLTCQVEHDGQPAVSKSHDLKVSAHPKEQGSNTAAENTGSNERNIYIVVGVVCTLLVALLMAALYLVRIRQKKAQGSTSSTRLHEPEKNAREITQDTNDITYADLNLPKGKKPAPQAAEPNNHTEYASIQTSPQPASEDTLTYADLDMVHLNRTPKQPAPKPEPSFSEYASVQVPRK
# T1 sequence (Q08722 whole entry, looked up, the tested form may be a part): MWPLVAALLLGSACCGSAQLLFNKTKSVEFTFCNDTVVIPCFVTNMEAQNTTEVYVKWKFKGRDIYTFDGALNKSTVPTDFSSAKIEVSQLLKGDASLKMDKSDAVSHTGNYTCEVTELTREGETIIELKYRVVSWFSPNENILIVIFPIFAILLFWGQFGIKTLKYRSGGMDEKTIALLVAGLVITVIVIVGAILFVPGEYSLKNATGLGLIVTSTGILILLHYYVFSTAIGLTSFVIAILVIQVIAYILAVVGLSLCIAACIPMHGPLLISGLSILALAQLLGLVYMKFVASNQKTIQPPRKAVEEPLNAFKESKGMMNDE
# Method in brief: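 Soluble extracellular domains (6His-CD47, Avi-tag-biotinylated SIRPalpha) in PBS pH 7.4 with 0.05% IGEPAL CA-630. Compounds were preincubated 30 min at RT with CD47 and anti-His-Eu, then SIRPalpha and SAV-XL665 were added. TR-FRET 665/615 ratio.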
# [9] = target: T1, Tyrosine-protein phosphatase non-receptor type substrate 1 (Homo sapiens) + Leukocyte surface antigen CD47 (Homo sapiens); experiment: CD47-SIRPalpha protein protein interaction - Alpha assay qHTS validation (AID 1347059);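 further: bead proximity luminescence from CD47 binding SIRPalpha after compound preincubation with SIRPalpha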
# Method in brief: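 In PBS (pH 7.4) with 0.05% IGEPAL CA-630, compound is preincubated with biotin-Avi-SIRPalpha ectodomain before His-CD47 ectodomain and affinity beads are added. Light-protected room-temperature incubations; AlphaScreen readout.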
# [10] = qHTS of pediatric cancer cell lines to identify multiple opportunities for drug repurposing: Primary screen for TC32 cells (AID 1347089); further: nearly all actives have a fitted effect of over 60% in size
# Method in brief: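 In the primary qHTS, MIPE compounds were tested at 11 concentrations (0.78 nM to 46 µM) and NPC compounds at 8 (0.59 nM to 46 µM) on TC32 cells for 48 h. CellTiter-Glo luminescence gave viability.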
# [11] = qHTS of pediatric cancer cell lines to identify multiple opportunities for drug repurposing: Primary screen for DAOY cells (AID 1347090); further: nearly all actives have a fitted effect of over 55% in size; further: potency means the concentration at half of the fitted maximal effect
# Method in brief: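 Eight- or eleven-point concentration series, 48 h treatment at 37 degrees C in growth media; readout CellTiter-Glo luminescence. Potency and efficacy were taken from the concentration-response curves.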
# [12] = Identifying Small Molecule Inhibitors of Pancreatic Cancer Stem Cells (Panc1, Spheroid) (AID 1259359);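 further: compound exposure lasted 48 h before reading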
# Method in brief: (§1)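 Viability is scored by CellTiter-Glo luminescence 48 h after dosing, expressed as percent activity against vehicle and no-cell references. Spheroid formats rely on cells cultured 14 days in stem cell media beforehand.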
# [13] = Identifying Small Molecule Inhibitors of Pancreatic Cancer Stem Cells (SN12C, Spheroid) (AID 1259360); settings: Potency: SN12C spheroid viability
# Method in brief: (§2)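 Adherent (2D) versus sphere (3D) formats; spheres generated 14 d in SCM beforehand. Compound transferred by pin tool after 4 h, 48 h incubation, CellTiter-Glo endpoint.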
# [14] = Identifying Small Molecule Inhibitors of Pancreatic Cancer Stem Cells (A278, Adherent) (AID 1259361);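 further: viability read after 48 h compound exposure; nearly all actives have a fitted effect of over 35% in size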
# Method in brief: as §1
# [15] = qHTS assay to identify small molecule inhibitors of chordoma cells - UCH-1 (AID 1259355); further: nearly all actives have a fitted effect of over 55% in size
# Method in brief: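 A 48hr growth-inhibition format: each drug tested at 15 concentrations together with added auranofin, camptothecin, doxorubicin, rubitecan and topotecan, with cell viability quantified as CellTiter-Glo luminescence.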
# [16] = target: Parathyroid hormone/parathyroid hormone-related peptide receptor (Homo sapiens) (UniProt Q03431); experiment: qHTS for PTHR1 Agonists: Optimization Screen against the NCGC LOPAC library (AID 1347079);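 further: GloSensor cAMP luminescence in HEK-293 GP2 cells expressing human PTHR1 with IBMX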
# Chain of Parathyroid hormone/parathyroid hormone-related peptide receptor (Homo sapiens) (Q03431 whole entry, looked up): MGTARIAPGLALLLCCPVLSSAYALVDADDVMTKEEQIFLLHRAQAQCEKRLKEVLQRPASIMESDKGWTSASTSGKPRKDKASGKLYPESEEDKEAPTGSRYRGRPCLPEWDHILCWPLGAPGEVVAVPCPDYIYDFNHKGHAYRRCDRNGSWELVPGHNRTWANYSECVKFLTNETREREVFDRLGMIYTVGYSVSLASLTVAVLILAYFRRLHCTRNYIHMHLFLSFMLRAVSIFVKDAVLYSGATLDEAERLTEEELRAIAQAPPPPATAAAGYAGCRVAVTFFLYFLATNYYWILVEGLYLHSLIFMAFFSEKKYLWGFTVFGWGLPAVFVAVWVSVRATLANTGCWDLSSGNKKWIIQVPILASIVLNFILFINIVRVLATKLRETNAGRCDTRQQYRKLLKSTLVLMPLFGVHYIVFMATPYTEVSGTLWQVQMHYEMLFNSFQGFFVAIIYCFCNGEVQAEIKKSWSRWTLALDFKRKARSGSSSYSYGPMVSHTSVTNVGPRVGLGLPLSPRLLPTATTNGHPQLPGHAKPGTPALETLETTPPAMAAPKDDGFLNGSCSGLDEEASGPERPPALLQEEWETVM
# Method in brief: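 Signal increase flags agonism. GP2 cells, derived from HEK-293, express human PTHR1 and a GloSensor cAMP construct.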
# [17] = Identifying Small Molecule Inhibitors of Pancreatic Cancer Stem Cells (SN12C, Adherent) (AID 1259358);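 further: cell survival measured after 48 h of compound exposure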
# Method in brief: as §1
# [18] = Identifying Small Molecule Inhibitors of Pancreatic Cancer Stem Cells (Panc1, Adherent) (AID 1259362); settings: Potency: viability;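 further: compound exposure lasted 48 h before the viability read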
# Method in brief: as §2
# [19] = target: T1, Tyrosine-protein phosphatase non-receptor type substrate 1 (Homo sapiens) + Leukocyte surface antigen CD47 (Homo sapiens); experiment: CD47-SIRPalpha protein protein interaction - LANCE assay qHTS validation (AID 1347057; active means well fitted curve in the direction sought with a large enough effect in the signal ratio, with a control signal flat, not every such curve was filed as active; the % refers to the signal ratio; further: series mostly up to about 38 µM)
# Method in brief: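 Inhibition of soluble CD47/SIRPalpha ectodomain association by titrated compounds, measured as 665/615 nm time-resolved FRET ratio after sequential 30 min room-temperature incubations.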
# [20] = target: Atrial natriuretic peptide receptor 1 (Homo sapiens) (UniProt P16066); experiment: Natriuretic polypeptide receptor (hNpr1) antagonism - Pilot screen (AID 1347049; calls by dose curve;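 further: HEK293 cells with hNpr1 and GloSensor cGMP luciferase stimulated by 0.1 nM hNppA; agonist-evoked cGMP luminescence read 20 min after hNppA addition; series mostly up to about 58 µM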)
# Chain of Atrial natriuretic peptide receptor 1 (Homo sapiens) (P16066 whole entry, looked up): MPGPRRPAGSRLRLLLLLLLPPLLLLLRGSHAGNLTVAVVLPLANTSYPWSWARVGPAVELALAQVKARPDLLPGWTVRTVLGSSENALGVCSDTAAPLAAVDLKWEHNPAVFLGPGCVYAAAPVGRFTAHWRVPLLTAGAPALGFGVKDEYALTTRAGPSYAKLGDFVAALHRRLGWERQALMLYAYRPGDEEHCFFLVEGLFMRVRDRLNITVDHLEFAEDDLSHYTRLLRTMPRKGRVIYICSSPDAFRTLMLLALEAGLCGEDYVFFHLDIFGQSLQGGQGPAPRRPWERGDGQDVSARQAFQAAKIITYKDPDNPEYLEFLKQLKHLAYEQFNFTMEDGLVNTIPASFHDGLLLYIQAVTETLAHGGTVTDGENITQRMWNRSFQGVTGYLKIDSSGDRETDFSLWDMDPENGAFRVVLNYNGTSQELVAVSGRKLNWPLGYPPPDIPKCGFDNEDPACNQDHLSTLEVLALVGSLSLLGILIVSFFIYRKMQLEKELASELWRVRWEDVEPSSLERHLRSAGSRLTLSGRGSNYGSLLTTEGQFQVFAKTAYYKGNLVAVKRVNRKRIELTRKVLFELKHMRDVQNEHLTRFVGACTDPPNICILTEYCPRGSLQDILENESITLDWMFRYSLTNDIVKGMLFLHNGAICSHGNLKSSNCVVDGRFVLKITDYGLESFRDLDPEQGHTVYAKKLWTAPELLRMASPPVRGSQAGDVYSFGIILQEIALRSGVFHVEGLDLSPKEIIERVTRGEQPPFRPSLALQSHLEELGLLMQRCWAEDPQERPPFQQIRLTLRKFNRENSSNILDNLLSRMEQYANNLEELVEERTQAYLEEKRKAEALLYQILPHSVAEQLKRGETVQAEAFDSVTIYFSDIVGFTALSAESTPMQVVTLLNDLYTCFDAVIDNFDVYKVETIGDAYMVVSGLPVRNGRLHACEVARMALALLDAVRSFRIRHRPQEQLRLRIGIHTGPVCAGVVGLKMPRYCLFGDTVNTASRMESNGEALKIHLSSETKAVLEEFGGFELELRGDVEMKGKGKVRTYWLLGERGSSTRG
# Method in brief: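 Cells expressing receptor plus cGMP biosensor are seeded and incubated overnight at 37C, then loaded with GloSensor reagent (2% final) at room temperature for 2 h. Library compounds go on for 30 min. A pre-read precedes agonist (hNppA, 0.1 nM final) and a 20-min readout.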
compound,measurement,setting,value
Cc1cn[nH]c1,Potency,[1],inactive
same,outcome,[2],inactive
same,Potency,[3],inactive
same,Potency,[4],inactive
same,outcome,[5],inactive
same,Potency,[6],inactive
same,Potency,[7],inactive
same,outcome,[8],inactive
same,outcome,[9],inactive
same,Potency,[10],inactive
same,Potency,[11],inactive
CCC(C)(C)C(=O)O[C@H]1C[C@@H](C)C=C2C=C[C@H](C)[C@H](CC[C@@H]3C[C@@H](O)CC(=O)O3)[C@H]21,Potency,[1],3.72 µM (active)
same,outcome,[2],inactive
same,Potency,[12],inactive
same,Potency,[13],inactive
same,IC50 (viability decrease),[14],3.17 µM (active)
same,Potency,[4],16.6 µM (active)
same,Potency,[11],6.68 µM (active) and 5.9 µM (active)
Cc1cnc(NC(=O)C2=C(O)c3ccccc3S(=O)(=O)N2C)s1,Potency,[1],inactive
same,Potency,[15],inactive
same,outcome,[2],inactive
same,Potency,[7],inactive
same,outcome,[8],inactive
same,outcome,[9],inactive
same,outcome,[16],inactive
same,Potency,[10],inactive
same,Potency,[11],inactive
Cc1c(C)c2c(c(C)c1O)CCC(C)(COc1ccc(CC3SC(=O)NC3=O)cc1)O2 (stereo unspecified),Potency,[1],inactive
same,outcome,[2],inactive
same,Potency,[17],inactive
same,Potency,[13],inactive
same,Potency,[18],inactive
same,Potency,[4],inactive
same,Potency,[7],inactive
same,Potency,[10],inactive
same,Potency,[11],inactive
CCN(CC)CCCC(C)Nc1ccnc2cc(Cl)ccc12 (stereo unspecified),Potency,[1],inactive
same,outcome,[2],inactive
same,Potency,[3],inactive
same,Potency,[4],inactive
same,Potency,[6],inactive
same,Potency,[7],inactive
same,Potency,[10],inactive
CCCC(CCC)C(=O)O,Potency,[1],inactive
same,Potency,[15],inactive
same,outcome,[2],inactive
same,outcome,[5],inactive
same,Potency,[6],inactive
same,outcome,[8],inactive
same,outcome,[9],inactive
same,outcome,[16],inactive
same,Potency,[10],inactive
same,Potency,[11],inactive
Clc1cccc(Cl)c1NC1=NCCN1,Potency,[1],inactive
same,Potency,[15],inactive
same,outcome,[2],inactive
same,Potency,[3],inactive
same,Potency,[4],inactive
same,outcome,[5],inactive
same,Potency,[6],inactive
same,Potency,[7],inactive
same,outcome,[8],inactive
same,outcome,[9],inactive
same,Potency,[10],inactive
same,Potency,[11],inactive
CCCc1nn(C)c2c(=O)[nH]c(-c3cc(S(=O)(=O)N4CCN(C)CC4)ccc3OCC)nc12,Potency,[1],5.26 µM (active)
same,outcome,[2],inactive
same,Potency,[17],inactive
same,Potency,[13],inactive
same,IC50 (viability decrease),[14],inactive
same,Potency,[3],inactive
same,Potency,[4],13.2 µM (active)
same,outcome,[9],inactive
same,Potency,[10],inactive
same,Potency,[11],inactive
CC(C[N+](C)(C)C)OC(N)=O (stereo unspecified),Potency,[1],inactive
same,Potency,[15],inactive
same,outcome,[2],inactive
same,Potency,[4],inactive
same,outcome,[5],inactive
same,Potency,[6],inactive
same,Potency,[7],inactive
same,outcome,[19],inactive
same,outcome,[8],inactive
same,outcome,[9],inactive
same,Potency,[10],inactive
same,Potency,[11],inactive
CN1CCN(CCCN2c3ccccc3Sc3ccc(C(F)(F)F)cc32)CC1,Potency,[1],14.8 µM (active)
same,outcome,[2],inactive
same,Potency,[3],inactive
same,Potency,[4],inactive
same,Potency,[7],inactive
same,Potency,[10],inactive
same,Potency,[11],inactive
NC(=O)c1cnccn1,Potency,[1],inactive
same,Potency,[15],inactive
same,outcome,[2],inactive
same,Potency,[3],inactive
same,Potency,[4],inactive
same,outcome,[5],inactive
same,Potency,[6],inactive
same,Potency,[7],inactive
same,outcome,[19],inactive
same,outcome,[8],inactive
same,outcome,[9],inactive
same,Potency,[10],inactive
same,Potency,[11],inactive
Cc1ccccc1C(OCCN(C)C)c1ccccc1 (stereo unspecified),Potency,[1],inactive
same,Potency,[15],inactive
same,outcome,[2],inactive
same,Potency,[3],inactive
same,Potency,[4],inactive
same,outcome,[5],inactive
same,Potency,[6],inactive
same,Potency,[7],inactive
same,outcome,[8],inactive
same,outcome,[9],inactive
same,Potency,[10],inactive
same,Potency,[11],inactive
N#Cc1ccc(C(c2ccc(C#N)cc2)n2cncn2)cc1,Potency,[1],14.8 µM (active)
same,outcome,[2],inactive
same,Potency,[17],inactive
same,Potency,[13],inactive
same,IC50 (viability decrease),[14],inactive
same,Potency,[4],inactive
same,Potency,[7],inactive
same,Potency,[10],inactive
NCCc1ccc(O)c(O)c1,Potency,[1],1.66 µM (active)
same,outcome,[2],inactive
same,Potency,[4],inactive
same,outcome,[5],inactive
same,Potency,[6],inactive
same,Potency,[7],inactive
same,outcome,[8],inactive
same,outcome,[9],inactive
same,Potency,[10],inactive
CCOC(=O)N1CCC(=C2c3ccc(Cl)cc3CCc3cccnc32)CC1,Potency,[1],23.5 µM (active)
same,Potency,[15],inactive
same,outcome,[2],inactive
same,Potency,[3],inactive
same,outcome,[5],inactive
same,Potency,[6],inactive
same,Potency,[7],inactive
same,outcome,[19],inactive
same,outcome,[8],inactive
same,outcome,[9],inactive
same,Potency,[10],inactive
O=c1[nH]cnc2[nH]ncc12,Potency,[1],inactive
same,Potency,[15],inactive
same,outcome,[2],inactive
same,Potency,[4],inactive
same,outcome,[5],inactive
same,outcome,[20],inactive
same,Potency,[6],inactive
same,Potency,[7],inactive
same,outcome,[8],inactive
same,outcome,[9],inactive
same,Potency,[10],inactive
same,Potency,[11],inactive
Clc1ccc(Nc2nnc(Cc3ccncc3)c3ccccc23)cc1,Potency,[1],26.4 µM (active)
same,Potency,[15],inactive
same,outcome,[2],inactive
same,Potency,[17],inactive
same,IC50 (viability decrease),[14],inactive
same,Potency,[4],inactive
same,Potency,[7],inactive
same,Potency,[10],inactive
CC(c1cc2ccccc2s1)N(O)C(N)=O (stereo unspecified),Potency,[1],inactive
same,outcome,[2],inactive
same,Potency,[17],inactive
same,Potency,[13],inactive
same,Potency,[7],inactive
same,Potency,[10],inactive
same,Potency,[11],inactive
N=c1nc(N2CCCCC2)cc(N)n1O,Potency,[1],inactive
same,outcome,[2],inactive
same,Potency,[6],inactive
same,Potency,[7],inactive
same,Potency,[10],inactive
same,Potency,[11],inactive
C[C@H](NC(=O)Cc1cc(F)cc(F)c1)C(=O)N[C@@H]1C(=O)N(C)c2ccccc2-c2ccccc21,Potency,[1],11.8 µM (active)
same,Potency,[17],inactive
same,Potency,[13],inactive
same,IC50 (viability decrease),[14],inactive
same,Potency,[3],inactive
same,Potency,[10],inactive
same,Potency,[11],11.8 µM (active)
O=C(C=Cc1ccc(/C=C/C(=O)Nc2ccc(C3=NCCN3)cc2)cc1)Nc1ccc(C2=NCCN2)cc1,Potency,[1],inactive
same,Potency,[17],inactive
same,Potency,[13],inactive
same,IC50 (viability decrease),[14],inactive
same,Potency,[3],inactive
same,Potency,[4],inactive
same,Potency,[7],inactive
same,Potency,[10],inactive
same,Potency,[11],inactive
